Screening results as filed in PubChem BioAssay.
Sampled rows, rich in hits. Any-hit rate of the full collection: about 12%.
MARV entry inh: qHTS for inhibitors of binding or entry into cells for Marburg Virus | Marburg virus pseudotyped entry inhibition, cell reporter | Potency, µM (doses to about 37.8 µM), most hits filed as inhibitors | 1.8% of 300,000 active | AID 540276, 2011; calls by dose curve; tested in HEK293 cells
CHX counter: Cycloheximide Counterscreen for Small Molecule Inhibitors of Shiga Toxin; max response, %; 12% of 300,000 active; cell reporter, cycloheximide protein synthesis inhibition counterscreen; in the data active = max response mostly above about 13%, no sharp cut-off; inactive = mostly below about 14%; note: read at 38.3 µM for the half of the compounds with a filed dose
Lassa entry inh: qHTS for Inhibitors of binding or entry into cells for Lassa Virus | Lassa virus pseudotype entry inhibition, cell reporter | Potency, µM (titrated, usually from 37.9 µM), usual class: inhibitors | 1.2% of 300,000 active | AID 540256, 2011; calls by dose curve; tested in HEK293 cells; note: nearly all actives have a fitted effect of over 50% in size
Shiga toxin inh: A qHTS for Small Molecule Inhibitors of Shiga Toxin; Vero cells, Shiga toxin protein synthesis inhibition reporter; inhibition, % at 38.7 µM; 9.2% of 290,000 active; in the data active = inhibition mostly above about 28%, no sharp cut-off; inactive = mostly below about 43%
Each line names hits and unclear results; the compound was inactive in the other large screens.

C/C=C\C1=CCCC1Nc1ncnc2ccc(-c3c(C)noc3C)cc12 (centres undefined)	none (no result: MARV entry inh, Lassa entry inh)
CC(C)NC(=O)c1cnc(N2CCN(c3ccccn3)CC2)c2ccccc12	MARV entry inh inconclusive, Lassa entry inh inconclusive
O=[N+]([O-])c1ccc(/C=C2\CCC(C3=CCCC3)=C2N2CCOCC2)cc1	CHX counter 24
Cn1c(=O)c(-c2ccccc2N)nc2ccccc21	Shiga toxin inh 36.6
CCCc1cc(C(=O)Nc2ccn(Cc3ccc(C)cc3)n2)no1	none (no result: MARV entry inh, Lassa entry inh)
COc1ccc(C(=S)NC2CCCCC2)cc1	CHX counter 20, Lassa entry inh inconclusive
O=C(O)C[C@@H]1CCCc2ccccc2[C@H]1O	none (no result: CHX counter, Lassa entry inh, Shiga toxin inh)
C/C(=N\NC(=O)c1cccc(Br)c1)c1cccc(NC(=O)c2ccc(C)o2)c1	CHX counter 28, Shiga toxin inh 42
Oc1c(Br)cc(Br)cc1CNc1ccccn1	none
CC(C)c1nc2ccc(C(=O)NC(C)c3ccccc3)cc2o1 (centres undefined)	none (no result: MARV entry inh, CHX counter, Shiga toxin inh)
CCOCCCn1c(SCC(=O)NCc2ccco2)nc2c(sc3ccccc32)c1=O	MARV entry inh inconclusive, CHX counter 32
Cc1nnc(-c2ccc(C)c(-c3ccc(C(=O)NCc4ccc(Cl)cc4)cc3)c2)o1	Lassa entry inh 0.628µM (no result: MARV entry inh, CHX counter, Shiga toxin inh)
Cc1nn(-c2ccc(C(=O)O)cc2)c(C)c1Cl	CHX counter 25.2, Shiga toxin inh 57.6
CCOC(=O)c1cnc(-n2nc(C)cc2C)nc1Nc1ccc(N(C)C)cc1	MARV entry inh inconclusive, Lassa entry inh 7.3µM
C=CC[C@@](C(C)=O)(C(=O)OC)[C@@H](NC(=O)OC)c1ccccc1	none (no result: CHX counter, Lassa entry inh, Shiga toxin inh)
COc1ccc(-n2ncc(C(C)NS(=O)(=O)c3cc(F)ccc3C)c2C)cc1 (centres undefined)	CHX counter 21
CCn1c(SCC(O)c2ccccc2)nnc1-c1ccccc1 (centres undefined)	MARV entry inh inconclusive, CHX counter 39, Shiga toxin inh 28
COc1ccc(/C=C2\Cc3ccccc3C2=O)cc1OC	CHX counter 28, Shiga toxin inh 75 (no result: MARV entry inh, Lassa entry inh)
Cc1ccc(C(=O)CN2C(=O)c3ccccc3S2(=O)=O)cc1	MARV entry inh inconclusive, Lassa entry inh inconclusive
O=C1C=C(c2cccs2)C[C@H](c2ccccc2)[C@H]1n1nnc([N+](=O)[O-])n1	MARV entry inh 1.26µM, Lassa entry inh inconclusive
Cc1ccc(Nc2nc(N)nc(CC#N)n2)cc1	CHX counter 35.1, Shiga toxin inh 45.7
CN(CCc1ccccn1)C(=S)Nc1ccc(Cl)c(Cl)c1	MARV entry inh inconclusive
CCOc1ccc(NC(=O)c2ccc3c(c2)CCN3S(C)(=O)=O)cc1	none (no result: MARV entry inh, Lassa entry inh)
CCOC(=O)c1ccc(CNC(=O)c2cc(COc3ccccc3SC)on2)o1	CHX counter 34, Shiga toxin inh 74 (no result: MARV entry inh, Lassa entry inh)
CC1CCCN(S(=O)(=O)c2ccc3c(c2)CCN3C(=O)CCC(=O)O)C1 (centres undefined)	none (no result: CHX counter, Shiga toxin inh)
Cc1ccc2c(CC(=O)Nc3sccc3C(N)=O)coc2c1	CHX counter 41, Lassa entry inh inconclusive, Shiga toxin inh 81
COc1ccc(Cn2c(C)nc3ccc([N+](=O)[O-])cc3c2=O)cc1	none (no result: MARV entry inh, Lassa entry inh)
CCOC(=O)C1CCN(C(=O)c2cnn(-c3ccc(F)cc3)c2-n2cccc2)CC1	none (no result: MARV entry inh, CHX counter, Shiga toxin inh)
CC1CN(C(=S)SCCN2C(=O)CCC2=O)CC(C)O1 (centres undefined)	none
COc1cccc(/C=N/Nc2snc(SC)c2C#N)c1	MARV entry inh inconclusive, CHX counter 27.0, Lassa entry inh 5.62µM, Shiga toxin inh 66.8
Cc1noc(C)c1CCC(=O)N1CCCC(CCC(=O)NCc2ccccc2F)C1 (centres undefined)	none
Cc1cc(Nc2ccccc2)n(C(=O)c2ccccc2)n1	CHX counter 47
O=C(/C=C/c1cn(CC(O)CN2CCOCC2)c2ccccc12)c1cccs1 (centres undefined)	none (no result: MARV entry inh, Lassa entry inh)
CCC(CC)c1nnc(NC(=O)C23CC4CC(CC(NC(C)=O)(C4)C2)C3)s1	none
CCCc1ccc(OCC(=O)Nc2sc(C(=O)OCC)c(C)c2C(=O)OCC)cc1	none (no result: MARV entry inh, CHX counter, Shiga toxin inh)
O=C(COc1ccccc1F)N1CCCc2ccccc21	CHX counter 22.4 (no result: Shiga toxin inh)
Cc1ccc(C(=O)N/N=C\c2ccc(-c3ccc(Cl)c(Cl)c3)o2)cn1	MARV entry inh inconclusive, Lassa entry inh inconclusive
CC(=O)Nc1ccc(NC(=O)CCN2C(=O)c3ccccc3C2=O)cc1	none (no result: MARV entry inh, Lassa entry inh, Shiga toxin inh)
Cc1ccc(CC(=O)Nc2nc3ccccc3s2)cc1	MARV entry inh inconclusive, CHX counter 39.9, Lassa entry inh inconclusive, Shiga toxin inh 174.4
COc1ccc2[nH]c(C(=O)O)c(CCN3C(=O)c4ccc(C(=O)O)cc4C3=O)c2c1	CHX counter 17, Lassa entry inh inconclusive
O=C1c2ccccc2-c2nnc(-c3ccccc3)cc21	MARV entry inh inconclusive, CHX counter 19, Lassa entry inh inconclusive, Shiga toxin inh 72
O=C(CN1C(=O)C2CC=CCC2C1=O)Nc1nc2ccccc2s1 (centres undefined)	CHX counter 28, Shiga toxin inh 52 (no result: MARV entry inh, Lassa entry inh)
